Bioassay records from PubChem.
TEAD-YAP inh = TEAD-YAP interaction inhibition; HEK-TIYL cells, TEAD-Gal4/YAP UAS-luciferase luminescence; inhibition, % at 9.12 µM; 640,000 compounds, 1.4% hits; AID 1259422; in the data active = inhibition above about 32%
FBW7 activator = human FBW7 E3 ligase activation, primary screen; 650,000 compounds, 0.13% hits; AlphaScreen FBW7–phospho-cyclin E peptide binding, activator screen; normalized activity (activation), % at 26.1 µM; Q969H0; in the data active = normalized activity above about 1.9%;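 note: purified mutant Fbw7 with reduced substrate affinity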
MITF primary = blocks human microphthalmia-associated transcription factor; O75030; AlphaScreen MITF homodimerization, bead proximity signal; inhibition, % at 2.6 µM; 650,000 compounds, 0.91% hits; in the data active = inhibition above about 50%
GPR151 activ = activators of human GPR151. activation, % at 11.2 µM. PathHunter beta-arrestin GPR151 cells, luminescence. AID 1508602. Q8TDV0. 650,000 compounds, 1% hits; in the data active = activation above about 4.9%
Target sequence (Q8TDV0 whole entry, looked up): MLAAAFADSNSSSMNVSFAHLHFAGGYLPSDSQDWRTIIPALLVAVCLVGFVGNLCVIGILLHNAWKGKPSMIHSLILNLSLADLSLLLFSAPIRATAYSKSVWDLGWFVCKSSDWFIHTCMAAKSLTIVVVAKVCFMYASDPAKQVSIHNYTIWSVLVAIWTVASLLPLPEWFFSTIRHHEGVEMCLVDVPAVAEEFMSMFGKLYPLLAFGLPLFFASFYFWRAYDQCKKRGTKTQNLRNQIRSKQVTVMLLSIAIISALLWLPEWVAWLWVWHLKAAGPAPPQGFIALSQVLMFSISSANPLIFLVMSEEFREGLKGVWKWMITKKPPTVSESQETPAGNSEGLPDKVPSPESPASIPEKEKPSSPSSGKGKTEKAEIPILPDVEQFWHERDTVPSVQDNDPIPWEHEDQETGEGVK
MITF inh conf = human MITF inhibition, confirmation; shares compounds with MITF primary; AlphaScreen MITF homodimerization, biotin/His-MITF beads; inhibition, % at 2.6 µM; 4,700 compounds, 16% hits;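 active = inhibition above a cutoff derived from the DMSO control wells, cut at about 28% in these data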;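 note: inhibitors lower the bead chemiluminescence by keeping MITF from dimerizing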
AS interf DR = AlphaScreen optical interference, dose response counter-screen; 480 compounds, 6% hits; AlphaScreen optical interference counterscreen, cell-free; shares compounds with MITF primary; IC50, µM; call rule not given here
AS interf ctr = counter-screen: compounds optically interfering with AlphaScreen; shares compounds with MITF primary; LysRS AlphaScreen counterscreen, signal interference, triplicate; inhibition, % at 2.6 µM; 4,700 compounds, 7.6% hits; AID 1259376;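 active = inhibition above a cutoff derived from the DMSO control wells, cut at about 30% in these data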
Large screens that a line does not name were inactive (follow-up assays come after a bar, where shown). Only some compounds are listed: those with a hit (about 3.5% of all), similar ones and a draw of the others.

CC(C)(C)NCCOCCOc1ccccc1-c1ccccc1	MITF primary 63 | MITF inh conf inactive | AS interf ctr inactive
COc1cc(/C=C2/N=C(c3cccc(Cl)c3Cl)OC2=O)cc(Br)c1OC(C)=O	MITF primary 80 | MITF inh conf inactive | AS interf ctr inactive
O=C(Nn1c(SCc2cccc([N+](=O)[O-])c2)nc2ccccc2c1=O)c1ccccc1	none
CC[C@H](C)[C@@H]1NC(=O)[C@H]2CN(C(=O)Nc3cccc(F)c3)CCN2C1=O	MITF primary 58.1 | MITF inh conf 74.7 | AS interf DR inactive | AS interf ctr inactive
Fc1cc(-c2ccnc(Nc3ccc(-c4ncn[nH]4)cc3)n2)cc(N2CCOCC2)c1	TEAD-YAP inh 74
Cc1cc(OCCCCN2CCCC2)ccc1[N+](=O)[O-]	MITF primary 82 | MITF inh conf inactive | AS interf ctr inactive
COc1ccc(CN2CCN(Cc3ccc(OC)c(OC)c3)CC2)cc1OC	none
CCCC(=O)Nc1ccc2c(c1)C(=O)N(C1CCCCC1)C2=O	MITF primary 58 | MITF inh conf inactive | AS interf ctr inactive
O=C(CSc1ncccc1C(=O)NCc1ccc(F)cc1)NCc1ccccc1	none
Cn1c2c(c(=O)n(C)c1=O)C(c1ccc(O)cc1)C1=C(CCCC1=O)N2 (configuration not stated)	none
CS(=O)(=O)N1CCN(CC(=O)c2ccco2)CC1	MITF primary 57 | MITF inh conf inactive | AS interf ctr inactive
COc1cc(OC)c(OC)cc1CNc1cccc(C)c1	MITF primary 52 | MITF inh conf inactive | AS interf ctr inactive
Cc1ccc(C(O)C#CC(C)(C)O)o1 (configuration not stated)	none
Cc1cccc(NC(=O)C2CCCN2C(=O)OC(C)(C)C)c1 (configuration not stated)	MITF primary 77 | MITF inh conf inactive | AS interf ctr inactive
O=c1[nH]cnc2c1ncn2[C@@H]1O[C@H](CO)[C@@H](O)[C@H]1O	none
CN(Cc1nc2ccc(F)cc2[nH]1)C(=O)CCC1(Cc2ccc(Cl)cc2)CCC(=O)N1 (configuration not stated)	none
Nc1nc(CSc2nnc(-c3cccc(F)c3)n2-c2ccccc2)nc(N2CCOCC2)n1	MITF primary 51 | MITF inh conf inactive | AS interf ctr inactive
CCN1CCCC1CNC(=O)c1ccc(-c2ccc(OC)cc2)nc1N(C)C(C)=O (configuration not stated)	none
Cc1ccc(C(=O)N2CCN(c3nc(-c4ccccc4)c4cc(Br)ccc4n3)CC2)cc1	none
CCN(O)C(=O)Nc1cccc(Cl)c1	MITF primary 70 | MITF inh conf inactive | AS interf ctr inactive
COc1ccc(N2C(=O)C3CCCCC3C2=O)cc1NC(=O)c1ccc(Cl)cc1Cl (configuration not stated)	MITF primary 76 | MITF inh conf inactive | AS interf ctr inactive
O=C(CC(NCc1ccccn1)C(=O)O)Nc1cc(Cl)ccc1Cl (configuration not stated)	MITF primary 104 | MITF inh conf 75 | AS interf ctr 100
Cn1c(-c2cccc([N+](=O)[O-])c2)cnc1NCc1ccc(F)cc1	none
O=C(N/N=C/c1ccc(O)c(I)c1)c1ccc2c(c1)OCCO2	none
O=C(Nc1cccc([N+](=O)[O-])c1)c1ccccc1I	none
COc1cc(/C=C2\C(=O)N(C)C(=O)N(c3ccccc3)C2=O)cc(OC)c1O	none
CC(C)[C@H]1NC(=O)[C@H]2CN(C(=O)NCc3ccccc3)CCN2C1=O	MITF primary 70.0 | MITF inh conf 68.5 | AS interf DR inactive | AS interf ctr inactive
CCOc1cccc(/C=N/NC(=O)c2ccc(C)cc2C)c1O	none
CCN(CC)CC(O)CN1CCN(S(=O)(=O)c2ccc(Cl)cc2)CC1 (configuration not stated)	MITF primary 61 | MITF inh conf inactive | AS interf ctr inactive
O=C(CCCC(=O)c1ccccc1)Nc1ccc(Cl)cn1	none
Nn1c(SCC(=O)Nc2ccc(OCc3ccccc3)cc2)nnc1-c1ccccc1	none
COc1cc(-c2nc(Nc3ccccc3Cl)c3ccccc3n2)cc(OC)c1OC	none
